Results on 35 molecules are retold here after PubChem BioAssay.

Calls of active or inactive are those of the source.

A short description of the assay: E. coli acrAB mutant growth effects, primary screen, E. coli filamentation inducers, strain DRC39, OD650, 48 h (AID 1179).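 Further: screen aims at cell division blockers that make cells filament.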 The note with it: E. coli DRC39 delta-acrAB growth, higher = more signal, called active from +8 up or from −8 down.
`COc1cc2c(cc1O)C(c1cccs1)N(Cc1sc3ccccc3c1Cl)CC2` (stereo not given): the z-score is -0.89 (inactive). With `CC(C)(C)OC(=O)CC[C@]12N=C(c3ccc(OCCCO)cc3)O[C@H]1c1ccccc1N(Cc1ccccc1)C2=O`, the z-score is 0.124 (inactive). Next, `O=C1C2C=CC(C(O)c3ccc(I)cc3)N(Nc3ccccc3)C2C(=O)N1c1ccccc1` (stereo not given): -0.28 (inactive); `C=CCN1C(=O)[C@@]2(O[C@@H](CCO)[C@H]([Si](C)(C)c3ccc(OC)cc3)[C@H]2C)c2cc(N3CCOC3=O)ccc21`: 0.231 (inactive); `CCOC(=O)C1=C[C@@H](C(C)(C)C)N(S(=O)(=O)c2ccc(C)cc2)[C@H]1c1cccc(Cl)c1`: -0.104 (inactive). Turning to `CO[C@H]1O[C@H](CO)[C@@H](OC(=O)Nc2cccc(F)c2)[C@H](OC(=O)Nc2ccccc2-c2ccccc2)[C@H]1OC(=O)Nc1ccccc1-c1ccccc1`, the z-score is -0.516 (inactive). `COCC(=C=CC[C@@H](O)c1ccc(OCCO)cc1)CCO`: the z-score was 1.23 (inactive). Take `C=CCC(OC(C)=O)[C@@H]1[C@@H](N(Cc2ccc(-c3cccc(C(F)(F)F)c3)o2)C(=O)Cc2ccc(OC)cc2)c2cc(OCCCO)ccc2N1C(=O)Cc1ccc2ccccc2c1` (stereo not given in full): the z-score is 0.279 (inactive).

For the molecule `CN1C(=O)[C@@H]2[C@@H](CC(COc3ccccc3)=C([C@H](O)CCc3ccccc3)[C@@H]2CO)C1=O`, the z-score is 1.17 (inactive).

Take `COc1cc(NN2C(C(O)C3CCCCC3)C=CC3C(=O)N(C)C(=O)C32)cc(OC)c1OC` (stereo not given): the z-score is -0.498 (inactive). For `C=CCC(OC(C)=O)[C@@H]1[C@@H](N(Cc2cccc3ccccc23)C(=O)c2ccc(-c3ccccc3)cc2)c2cc(OCCCO)ccc2N1C(=O)c1ccc(-c2ccccc2)cc1` (stereo not given in full), the z-score was -0.228 (inactive). On to `[N-]=[N+]=NCc1ccccc1C[C@@]1(C(=O)N2CCCCC2)N=C(c2ccc(OCCCO)cc2)O[C@@H]1c1ccccc1CN=[N+]=[N-]`, for which the z-score was 0.594 (inactive).

`COC(=O)[C@@]1(Cc2ccc(OC)cc2)[C@H]2c3cc(C(=O)N4CCCC4)n(Cc4ccc(S(C)(=O)=O)cc4)c3C[C@H]2CN1C(=O)c1ccccc1`: the z-score is -0.113 (inactive). Turning to `CCOC(=O)C[C@H]1[C@H](OC(=O)c2ccc(C(=O)c3ccccc3)cc2)[C@@H](NC(=O)CC(C)C)c2cc(OCCCO)ccc2N1C(=O)Cc1ccc(OC)cc1`, the z-score is -0.0261 (inactive).

Consider `O=C1C2C=CC(C(O)c3ccco3)N(Nc3ccccc3)C2C(=O)N1c1ccccc1` (stereo not given), for which the z-score is 0.154 (inactive).

As to `Cc1ccc(F)cc1S(=O)(=O)N[C@@H]1CCN(Cc2cccc3[nH]ccc23)C1`, the z-score is -1.32 (inactive). Next, `CCOC(=O)C1=C[C@@H](c2ccccc2)N(S(=O)(=O)c2ccc(C)cc2)[C@H]1c1ccccc1`: -0.605 (inactive).

Consider `COCCOC(=O)N1C(=O)[C@@]2(c3cc(C#CCC(C(=O)OC)C(=O)OC)ccc31)[C@H](c1ccc(OCCO)cc1)N1[C@H](c3ccccc3)[C@H](c3ccccc3)OC(=O)[C@H]1[C@@H]2C(=O)Nc1nc2ccccc2s1`, for which the z-score was 0.901 (inactive). For `COC(=O)[C@@]1(Cc2ccccc2CN=[N+]=[N-])N=C(c2ccc(OCCCO)cc2)O[C@H]1c1ccccc1`, the z-score was -0.783 (inactive). With `COC(=O)C(CC#Cc1ccc2c(c1)[C@]1(C(=O)N2)[C@H](c2ccc(OCCO)cc2)N2[C@H](c3ccccc3)[C@H](c3ccccc3)OC(=O)[C@H]2[C@@H]1C(=O)N1CCN(c2ncccn2)CC1)C(=O)OC`, the z-score is 0.152 (inactive). On to `CCCCCCCCCCC(O)C1C=CC2C(=O)N(C)C(=O)C2N1Nc1cc(OC)c(OC)c(OC)c1` (stereo not given), for which the z-score is -1.12 (inactive). As to `C=CCC(OC(C)=O)[C@@H]1[C@@H](N(Cc2ccc(-c3ccccc3)cc2)C(=O)c2ccc(C)cc2)c2cc(OCCCO)ccc2N1C(=O)Cc1ccc2ccccc2c1` (stereo not given in full), the z-score was 1.93 (inactive). Next, `Cc1cccc([C@H]2C[C@H]3C(Br)=C[C@@H]2C(=O)[C@]32CO2)c1`: -0.0628 (inactive); `O=C(O)[C@H]1C[C@H]2C(=O)N[C@@H](Cc3ccccc3)C(=O)N2[C@H]1c1cccc(OCCO)c1`: 0.214 (inactive).

For `Cc1cccc([C@H]2C[C@H]3C(I)=C[C@@H]2C(=O)[C@]32CO2)c1`, the z-score is -1.15 (inactive). Turning to `COc1cc(NN2C(C(O)c3ccc(I)cc3)C=CC3C(=O)N(c4ccccc4)C(=O)C32)cc(OC)c1OC` (stereo not given), the z-score is 0.176 (inactive). Next, `CCN(CC)c1ccc(N2CC=CC34O[C@@H]5/C=C\CCC(C)OC(=O)C5[C@H]3C(=O)N(C(C)CO)[C@@H]4C2=O)cc1` (stereo not given in full): 1.39 (inactive). With `C=CC[C@H](OC(=O)Nc1ccc(SC)cc1)c1ccc(OCCO)cc1`, the z-score was -0.254 (inactive). For `COCCOC(=O)N1C(=O)[C@@]2(c3cc(C#CCCO)ccc31)[C@H](c1ccccc1OCCO)N1[C@H](c3ccccc3)[C@H](c3ccccc3)OC(=O)[C@H]1[C@@H]2C(=O)N1CCCCCCC1`, the z-score is 0.343 (inactive). Next, `CC(C)C(=C=CC[C@H](O)c1cccc(OCCO)c1)CCO`: 0.642 (inactive). Take `CCCCNC(=O)c1ccc(C#C[Si](C(C)C)(C(C)C)C(C)C)c(OC(C)=O)c1`: the z-score is -0.0634 (inactive). Consider `C[C@@]12COC[C@]13C=C(Br)[C@H](C2)[C@@]1(CO1)C3=O`, for which the z-score was -0.534 (inactive). For the molecule `CC(C)[C@H]1NC(=O)[C@@]23C(=O)N[C@@H](Cc4ccccc4)C2[C@H](C)[C@@]2(C)O[C@H]2C3/C=C/CCC/C=C/CNC(=O)[C@H](Cc2ccccc2)NC1=O` (stereo not given in full), the z-score is -0.786 (inactive). On to `COCCCNC(=O)[C@@]1(Sc2ccc(C)cc2)CC(=O)N(C(C)C)[C@@H]1c1ccc(CO)cc1I`, for which the z-score was -0.0194 (inactive).

On to `CN(C)CCCCNC(=O)[C@H]1C[C@H]2C(=O)N[C@@H](CCCC[N+](C)(C)C)C(=O)N2[C@H]1c1ccc(O)cc1`, for which the z-score is 0.56 (inactive).
